Reference: the supplement of paper PMC9925115
Values joined by “and” are separate entries in the source; they are usually repeats but may differ in a detail not shown here. Equal values may be shown once. Where a name gives a salt, the structure may show the parent alone.

Tested on: FLX1 + dox-induced PRKAR1A G325D
Assay: difference in log2 fold change of viability vs plate median (dox-induced PRKAR1A G325D minus uninduced); higher = compound less effective when PKA is inhibited
Conditions: concentration: not stated (2 or 5 uM); 5 days
Protocol: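 For each plate a log2 fold change vs the plate median was derived, and the values without dox were subtracted from those with dox, averaged over three biological replicates.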

Row | SMILES | difference in log2 fold change of viability
1 | CO[C@H]1C[C@@H]2CC[C@@H](C)[C@@](O)(O2)C(=O)C(=O)N2CCCC[C@H]2C(=O)O[C@H]([C@H](C)C[C@@H]2CC[C@H](n3cnnn3)[C@H](OC)C2)CC(=O)[C@H](C)/C=C(\C)[C@@H](O)[C@@H](OC)C(=O)[C@H](C)C[C@H](C)/C=C/C=C/C=C/1C [Zotarolimus(ABT-578)] | 0.358
2 | CC1(COc2ccc3c(c2)ncn3-c2ccc3cccc(N4CCC(N)CC4)c3n2)COC1 | -0.0241
3 | C[C@H]1[C@H](C)CC[C@]2(C(=O)O)CC[C@]3(C)C(=CC[C@@H]4[C@@]5(C)C[C@@H](O)[C@H](O)[C@@](C)(CO)[C@@H]5CC[C@]43C)[C@H]12 [Asiatic Acid] | -0.0847
4 | Cc1ccccc1CN1C2=NCCN2C(=O)C2=C1CCN(Cc1ccccc1)C2 [TIC10 Analogue] | -0.0375
5 | COc1cc(Nc2c(C#N)cnc3cc(OCCCN4CCN(C)CC4)c(OC)cc23)c(Cl)cc1Cl [Bosutinib (SKI-606)] | -0.235
6 | N[C@@H]1CCCN(c2c(/C=C3\SC(=O)NC3=O)cccc2-c2ccccc2)C1 | 0.132
7 | Cc1nc(Nc2n[nH]c3c2CN(C(=O)N[C@H](CN(C)C)c2ccccc2)C3(C)C)c2sccc2n1 | 0.871
8 | COCC(=O)NC/C=C/c1ccc2ncnc(Nc3ccc(Oc4ccc(C)nc4)c(C)c3)c2c1 | 0.0049
9 | c1cncc(CN2CCC(n3ncc4c(N5CCOCC5)nc(-c5ccc6[nH]ccc6c5)nc43)CC2)c1 | -1.08
10 | S=C(NCc1ccc2c(c1)OCO2)N1CCN(c2ncnc3c2oc2ccccc23)CC1 [Amuvatinib (MP-470)] | 0.22
11 | Oc1cccc(-c2nc(N3CCOCC3)c3oc4ncccc4c3n2)c1 | 0.496
12 | CO[C@@H](C(=O)N1Cc2[nH]nc(NC(=O)c3ccc(N4CCN(C)CC4)cc3)c2C1)c1ccccc1 | 0.428
13 | CCc1cncnc1N1CCN(Cc2nc3ccc(C(F)(F)F)cc3[nH]2)CC1 | -1.55
14 | COc1ccc2c(Oc3ccc(NC(=O)c4c(C)n(CC(C)(C)O)n(-c5ccccc5)c4=O)nc3)ccnc2c1 | 0.00712
15 | CNC(=O)c1cc(Oc2ccc(NC(=O)Nc3ccc(Cl)c(C(F)(F)F)c3)cc2)ccn1 [Sorafenib Tosylate] | -0.44
16 | Nc1ccc(C(=O)Nc2cccc(-c3nc(N4CCOCC4)c4oc5ncccc5c4n3)c2)cn1 | 0.262
17 | CC(C)n1nc(-c2ccc3oc(N)nc3c2)c2c(N)ncnc21 | -0.0452
18 | O=C(NCc1cccc(O)c1)Nc1nc(-c2ccncc2)cs1 | -0.0799
19 | CCOc1ccn(-c2ccc(F)cc2)c(=O)c1C(=O)Nc1ccc(Oc2ccnc(N)c2Cl)c(F)c1 | 0.114
20 | CNC(=O)c1ccccc1Nc1nc(Nc2ccc(N3CCOCC3)cc2OC)ncc1Cl | -1.51

Row | SMILES | difference in log2 fold change of viability
21 | CNC(=O)c1cc(Oc2ccc(NC(=O)Nc3ccc(Cl)c(C(F)(F)F)c3)cc2)ccn1 [Sorafenib] | 0.0478
22 | Cn1cc(C2=C(c3ccc(Cl)cc3Cl)C(=O)NC2=O)c2ccccc21 | 0.189
23 | C[C@@H](NC(=O)c1ncnc(N)c1Cl)c1ncc(C(=O)Nc2cc(C(F)(F)F)c(Cl)cn2)s1 | -0.193
24 | Cc1cc(C(=O)NOCCO)c(Nc2ccc(I)cc2F)n(C)c1=O | -0.818
25 | CN1CCCN(C(=O)c2cccc(-c3ccc(/C=C4/C(=O)Nc5ccc(Cl)cc54)o3)c2)CC1 | -0.148
26 | C[C@@]1(C(=O)Nc2ccc(F)nc2)CCCN1c1nc(Nc2cc(C3CC3)n[nH]2)c2cccn2n1 | -1.23
27 | O=C(Cc1ccc(-c2ccc(OCCN3CCOCC3)cc2)cn1)NCc1ccccc1 | 0.213
28 | Oc1ccc(-c2nc(-c3ccc(F)cc3)c(-c3ccncc3)[nH]2)cc1 | 0.0143
29 | COc1ccc(S(=O)(=O)N(CCO)c2ccccc2CN(C)C/C=C/c2ccc(Cl)cc2)cc1 [KN-93 Phosphate] | 0.66
30 | CC[C@H](CO)Nc1nc(NCc2ccccc2)c2ncn(C(C)C)c2n1 [Roscovitine (Seliciclib,CYC202)] | 0.0426
31 | Nc1nc(N)c(N=O)c(OCC2CCCCC2)n1 | -0.216
32 | COC(=O)Nc1ccc(-c2nc(N3CCOCC3)c3cnn(C4CCN(C(=O)OC)CC4)c3n2)cc1 | 0.71
33 | CN1CCN(CCOc2cc(OC3CCOCC3)c3c(Nc4c(Cl)ccc5c4OCO5)ncnc3c2)CC1 [Saracatinib (AZD0530)] | -1.34
34 | CCOc1cc(C(=O)N2CCC(N3CCN(C)CC3)CC2)ccc1Nc1ncc2c(n1)N(C1CCCC1)c1ccccc1C(=O)N2C | 0.00328
35 | CCN(CC)CCCCNc1ncc2cc(-c3cc(OC)cc(OC)c3)c(NC(=O)NC(C)(C)C)nc2n1 | -0.527
36 | CO[C@H]1C[C@@H]2CC[C@@H](C)[C@@](O)(O2)C(=O)C(=O)N2CCCC[C@H]2C(=O)O[C@H]([C@H](C)C[C@@H]2CC[C@@H](OCCO)[C@H](OC)C2)CC(=O)[C@H](C)/C=C(\C)[C@@H](O)[C@@H](OC)C(=O)[C@H](C)C[C@H](C)/C=C/C=C/C=C/1C [Everolimus (RAD001)] | -1.32
37 | O=C(Nc1cccc(Cl)c1)Nc1ncc(CCNc2ncnc3ccsc23)s1 [SNS-314 Mesylate] | -0.153
38 | Cc1cc(Nc2ncc(Cl)c(Nc3ccccc3S(=O)(=O)C(C)C)n2)c(OC(C)C)cc1C1CCNCC1 [Ceritinib (LDK378)] | 0.032
39 | Cc1cnc(-c2cnc(NCCNc3ccc(C#N)cn3)nc2-c2ccc(Cl)cc2Cl)[nH]1 | -0.0854 and -0.119
40 | CCN1CCN(Cc2ccc(Nc3ncc(F)c(-c4cc(F)c5nc(C)n(C(C)C)c5c4)n3)nc2)CC1 | -0.0976
